# Source: PubChem BioAssay AID1851 (National Center for Advancing Translational Sciences (NCATS), 2009)
# Where “and” joins values, the source holds several entries; their conditions need not be identical. Equal values may be shown once. The campaign covered roughly 16,000 compounds. About 4,000 (25%) were called active. Inconclusive results (about 26%) are left out. A selection follows. Values without a mark were called inactive. Calls come from the whole dose curve; as a rule, active = well fitted curve in the direction sought with a large enough effect; inconclusive = small, poorly fitted or top-dose-only effect, or effect the other way; inactive = no such curve, though single readings can be large or run the other way.
# Target: Cytochrome P450 2C9 (Homo sapiens) (UniProt P11712)
# Sequence (P11712 whole entry, looked up): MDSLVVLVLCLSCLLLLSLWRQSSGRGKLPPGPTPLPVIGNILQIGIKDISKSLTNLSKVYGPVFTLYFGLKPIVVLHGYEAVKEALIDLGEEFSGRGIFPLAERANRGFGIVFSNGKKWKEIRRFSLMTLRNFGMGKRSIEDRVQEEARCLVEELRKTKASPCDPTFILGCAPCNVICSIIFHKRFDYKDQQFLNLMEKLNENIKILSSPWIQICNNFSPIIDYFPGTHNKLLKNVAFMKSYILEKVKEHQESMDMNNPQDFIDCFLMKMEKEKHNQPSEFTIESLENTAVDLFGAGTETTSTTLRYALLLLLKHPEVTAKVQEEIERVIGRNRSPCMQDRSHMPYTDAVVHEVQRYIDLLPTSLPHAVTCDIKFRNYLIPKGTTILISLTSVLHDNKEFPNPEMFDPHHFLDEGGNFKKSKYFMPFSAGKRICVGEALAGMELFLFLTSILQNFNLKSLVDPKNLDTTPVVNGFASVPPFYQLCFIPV
# Assay: Cytochrome panel assay with activity outcomes
# Settings: recombinant CYP, pro-luciferin dealkylation, luminescence, p450-cyp2c9; series mostly up to 57.1 µM
# % is set by controls: 0 for no effect and ±100 for the full control effect.
Structure (SMILES),"activity, negative = inhibition",AC50
C=CCc1ccccc1OC[C@H](O)CNC(C)C,,inactive
CCNc1ncc2nc(CCc3ccccc3)c(=O)n(Cc3cccc(OC)c3)c2n1,,inactive
Nc1nc(Cl)cc(NCCO)n1,2.74% [at 11.4 µM],
Cc1ccc(S(=O)(=O)Oc2ccc(C3C4=C(CCCC4=O)OC4=C3C(=O)CCC4)cc2)cc1,,3.98 µM (active)
COc1ccccc1C1(CC(=O)Nc2nccs2)CCOC(C(C)C)C1 (centres undefined),,10 µM (active)
N#Cc1c(N2CCN(C(=O)c3ccccc3Cl)CC2)nc(-c2ccccc2)c2c1CCCC2,,2.51 µM (active)
Cc1cccc([C@@H]2CN(C)CCc3c2cc(O)c(O)c3Cl)c1,,inactive
O=S(=O)(O)c1cc(O)c2c(N=Cc3ccccc3O)cc(S(=O)(=O)O)cc2c1,,3.16 µM (active)
C[C@@H](CN1c2ccccc2Sc2ccccc21)N(C)C,,inactive
Cc1cccc(CNc2ncncc2-c2cccnc2)c1,1.46% [at 2.29 µM],
Cc1cc(N)c2ccccc2[n+]1CCCCCCCCCC[n+]1c(C)cc(N)c2ccccc21,,inactive
CCC(C)(C(=O)NC1CCCC1)N(CC1CCCO1)C(=O)c1ccc2c(c1)OCO2 (centres undefined),,inactive
COc1ccccc1-c1nc(NCc2ccccc2)c2ccccc2n1,16.9% [at 2.29 µM],
CCOC(=O)N1CCN(C(=O)c2cc(-c3ccc(F)cc3)[nH]c2C)CC1,,inactive
CCN(CC)CCC(=O)Nc1ccc2c(c1)N(C(=O)CN(CC)CC)c1ccccc1CC2,,inactive
N#[N+]c1ccc(Nc2ccccc2)cc1,5.95% [at 11.4 µM],
[O-][n+]1c(CN2CCCCC2)nc2cccc3c2c1-c1ccccc1-3,-15.3% [at 11.4 µM],
Cc1ccc(-c2nnc(-c3ccc(NC(=O)c4cccs4)cc3)o2)cc1,,5.01 µM (active)
CCOc1ccccc1NC(=O)CCC(=O)O,,inactive
O=C(O)C12CC3(C(=O)O)CC(C(=O)O)(CC(C(=O)O)(C1)C3=O)C2=O,-3.16% [at 11.4 µM],
CCOc1ccc(OCC)c(-c2c(=O)n(OCc3ccccc3C(=O)OC)c3ccccc3[n+]2[O-])c1,,14.1 µM (active)
CC(=O)c1cccc(NC(=O)CCC2CCCC2)c1,,14.1 µM (active)
COC(=O)C/C=C\[C@@H](C)[C@@H](/C=N\OC[C@@H](O)[C@H]1O[C@H]2OC(C)(C)O[C@H]2[C@@H]1O)NS(=O)(=O)c1ccc(C)cc1,2.11% [at 11.4 µM],
NC(N)=N/N=C(/c1ccccc1)c1ccc(O)cc1O,-9.7% [at 11.4 µM],
N=C(N)SCCc1cnc[nH]1,,inactive
COc1ccc2c(c1)N(CC[C@H]1CCCCN1C)c1ccccc1S2,-3.81% [at 11.4 µM],
Cc1ccc(N=Nc2ccc(N)cc2C)c(S(N)(=O)=O)c1,-8.16% [at 11.4 µM],

Structure (SMILES),"activity, negative = inhibition",AC50
CN(C)c1ncnc2c1ncn2CCn1cnc2c(N(C)C)ncnc21,-7.75% [at 11.4 µM],
C/C(=N\NC(=S)Nc1ccc(F)cc1)C1CC1,,inactive
COc1ccc(NC(=O)N2CCCC3(CCN(S(=O)(=O)c4ccccc4)CC3)C2)cc1,,20 µM (active)
CC(C)CCn1c(Oc2ccccc2Cl)nc2c1c(=O)n(C)c(=O)n2C,,1 µM (active)
CCC(=O)NC(NCC1CCCO1)C(Cl)(Cl)Cl (centres undefined),,inactive
CCc1cc2c(nc1CC)CCN(CC/C(C)=N/OC[C@@H](O)[C@@H]1O[C@@H]3OC(C)(C)O[C@@H]3[C@H]1O)C2,-13.5% [at 11.4 µM],
CCCn1c(-c2cccs2)nc2nc3ccccc3nc21,,10 µM (active)
O=C(CC(c1ccccc1)c1ccccc1)Nc1ccc2c(c1)OCCO2,,4.47 µM (active)
NCCNc1ncnc2ccc(Cl)cc12,6.44% [at 11.4 µM],
Cc1nc2cccc([N+](=O)[O-])c2n1CCCN(C)C,-4.5% [at 11.4 µM],
COc1ccc(S(=O)(=O)NCc2ccc(C(=O)N3CCN(c4ccccn4)CC3)cc2)cc1,,3.98 µM (active)
O=C(c1ccccc1)N1CCSC1=S,,inactive
CN(C)C(=O)c1ccc(-c2nc(Nc3ccncc3)c3ccccc3n2)cc1,-8.55% [at 2.29 µM],
N#CC(C#N)=NNc1ccc2cn[nH]c2c1,,2.51 µM (active)
COCn1c2ccccc2c2nnc(C(C)=O)nc21,13.8% [at 11.4 µM] and -8.55% [at 11.4 µM],
O=C(Nc1ccn(Cc2ccccc2F)n1)c1ccc(COc2cc(Cl)ccc2Cl)o1,,0.447 µM (active)
CCN(C(=S)Nc1ccccc1F)C1CCCCC1,,inactive
Cn1c([N+](=O)[O-])cnc1COC(N)=O,29.3% [at 25.6 µM],
O=C(Cn1cnc2ccccc21)NC(c1ccccc1)c1ccccc1,,15.8 µM (active)
CC(C)CC(=O)N1CCC(O)(CS(=O)(=O)Cc2ccc(Cl)cc2)CC1,,inactive
CN(CCCNC(=O)c1ccc(/C=N/O)nc1)CCCN(C)Cc1ccccc1,,inactive
CCOc1cc(/C=C2/SC(=O)N(CC(=O)N3CCc4ccccc4C3)C2=O)ccc1OCC(=O)O,,12.6 µM (active)
CCC[C@H]1C(=O)N2C(N(C)C)=Nc3ccc(C)cc3N2C1=O,,inactive
Cn1cc(-c2nc3cnc(Oc4ccccc4)nc3n(C3CC3)c2=O)c2ccccc21,,inactive
COc1ccc(-c2ccc3c(n2)CCCN3C[C@H](O)CN2CCCc3nc(C)c(C)cc32)cc1,,3.98 µM (active)
COC(=O)[C@@]1(Cc2ccc(F)cc2)[C@H]2c3cc(C(=O)N4CCCC4)n(CCc4c[nH]c5ccccc45)c3C[C@H]2CN1C(=O)c1ccccc1,,2.51 µM (active)
CC(/C=C/c1ccccc1)=N/NC(=O)CNC(=O)c1ccc2c(c1)OCO2,,inactive

Structure (SMILES),"activity, negative = inhibition",AC50
CCNc1ncc2nc(-c3ccccc3)c(=O)n(C)c2n1,,12.6 µM (active)
FC(F)(F)c1ccccc1-c1ccc2ncnc(N3CCOCC3)c2c1,-28.6% [at 2.29 µM],
COC(=O)[C@@]1(Cc2ccccc2)[C@H]2c3cc(C(=O)N4CCCC4)n(Cc4ccc(C(F)(F)F)nc4)c3C[C@H]2CN1C(=O)c1ccccc1,,5.01 µM (active)
COc1ccc(OC)c(C2CC(=O)C3=C(C2)NC(=O)CC3c2ccc(O)c(OC)c2)c1 (centres undefined),,11.2 µM (active)
FC(F)(F)c1ccc(N2CCOCC2)c(Nc2nc3ccccc3n3cnnc23)c1,,15.8 µM (active)
NC(N)=N/N=C(\c1ccc(Cl)cc1)C1CC1,-1.67% [at 11.4 µM],
O=C1SC(c2ccccc2)=C/C1=C\N1CCCCC1,,11.2 µM (active)
CC(C)Oc1ccc2ccccc2c1C=O,,10 µM (active)
CC(=O)OC[C@@H]1O[C@@H](O/N=C2/C[C@@H](O)[C@@H](O)[C@@H]3[C@@H]4C(=O)N([C@@H](C)c5ccccc5)C(=O)[C@H]4CC[C@@H]23)[C@H](OC(C)=O)[C@H](OC(C)=O)[C@@H]1OC(C)=O,16.3% [at 11.4 µM],
[Cu].[O-]/N=C1/C(=[OH+])Nc2ccccc21.[O-]Nc1c(O)[nH]c2ccccc12,-2.92% [at 11.4 µM],
Cc1ccc2nc(N3CCN(S(=O)(=O)c4ccc5c(c4)OCCO5)CC3)c(C#N)cc2c1,,2.82 µM (active)
CC1CSc2nc3sc4c(c3c(=O)n21)CCCC4 (centres undefined),,14.1 µM (active)
C[C@@H](C(=O)NCc1ccccn1)[C@H]1C[C@]1(C)[C@H](NC(=O)OCc1ccccc1)c1ccccc1,,10 µM (active)
Cc1ccc(N=Nc2c(N)[nH]n3c(=O)c4c(nc23)CCCC4)cc1,,10 µM (active)
CCC/C=C(\CCC)C(NC(=O)c1ccc(C(F)(F)F)cc1)c1ccc(C(F)(F)F)cc1 (centres undefined),,inactive
Fc1ccc(-c2[nH]ncc2-c2nnnn2-c2ccccc2)c(F)c1,,7.94 µM (active)
CN1CCc2[nH]nc(-c3n[nH]c4c3CN(C)CC4)c2C1,3.89% [at 11.4 µM],
N#Cc1c(NC(=O)CCC(=O)O)ccc2ccccc12,-7.5% [at 11.4 µM],
Cn1c(=O)c2[nH]c(/N=N\N3CCN(CCO)CC3)nc2n(C)c1=O,4.93% [at 11.4 µM],
CCOc1ccc(/C(O)=C2\C(=O)C(=O)N(CCOCCO)C2c2ccccc2OC)cc1 (centres undefined),,inactive
O=C1c2ccccc2C(=O)c2c1ccc(C(=O)O)c2-c1ccc2ccccc2c1,,1.58 µM (active)
COc1ccc2[nH]cc(CCNc3ncnc4ccc(-c5ccccc5CN(C)C)cc34)c2c1,-13.9% [at 2.29 µM],
CN(C)c1ccnc(Oc2ccc(Cl)cc2)c1C#N,,20 µM (active)
COc1cccc(-c2cncnc2NC2CCNCC2)c1,28.5% [at 2.29 µM],
CNCC[C@@H](Oc1ccccc1C)c1ccccc1,,inactive
